# Measured values from PubChem BioAssay AID686978 (National Center for Advancing Translational Sciences (NCATS), 2013).
# The campaign covered roughly 420,000 compounds. About 64,000 (15%) were called active. Inconclusive results (about 27%) are left out. The call rests on the fitted dose curve; in most records, active means well fitted inhibition curve with a large enough effect; inconclusive means small, poorly fitted or top-dose-only effect; inactive means flat fitted curve, though single readings scatter. A selection follows. Entries that show only a call come without a potency.
# Experiment: qHTS for Inhibitors of human tyrosyl-DNA phosphodiesterase 1 (TDP1): qHTS in cells in absence of CPT; further: nearly all actives have a fitted effect of over 55% in size
# Settings: DT40 Tdp1-/- hTDP1 cells, no CPT, ATP luminescence, 48 h; activity change, negative = growth inhibition: at 46.2 µM (top of the series)
# In short: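 Luminescent ATP content (CellTiter-Glo) served as the growth readout. Knockout chicken DT40 cells expressing human TDP1 were exposed to compounds without camptothecin for a minimum 48 hr at 37 °C.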
# Potency means the concentration at half of the fitted maximal effect.
row,SMILES,Potency
1,Cn1cccc1C(=O)OCC(=O)NCCc1ccccc1,inactive
2,CC1(c2ccc3ccccc3c2)NC(=O)NC1=O (stereo unspecified),inactive
3,COc1ccc(C(=O)CSc2nnc(-c3ccco3)o2)cc1,inactive
4,CCN(CC)C(=O)C1=C(C)N(Cc2ccc(OC)cc2)C(=O)C(CC(=O)NCc2ccco2)C1 (stereo unspecified),inactive
5,CCCCn1c(=S)[nH]c2ncccc2c1=O,inactive
6,Nc1ncnc2c1ncn2[C@@H]1O[C@H](CNCc2cccn2-c2nccs2)[C@@H](O)[C@H]1O,inactive
7,O=C(Nc1nc(-c2ccc3c(c2)OCO3)cs1)c1ccncc1,13 µM (active)
8,O=C(CSc1nc2ccccc2[nH]1)Nc1nc(-c2ccccc2)c(-c2ccccc2)o1,inactive
9,CCCCn1c(N)c(N(CC(C)C)C(=O)c2cccc(S(=O)(=O)N3CC(C)OC(C)C3)c2)c(=O)[nH]c1=O (stereo unspecified),inactive
10,COc1ccc(C2c3c(C)nn(-c4ccccc4)c3NC(=O)N2c2ccccc2)cc1 (stereo unspecified),inactive
11,Cn1ncc2c(Nc3cccc4ccccc34)ncnc21,inactive
12,O=C(COc1coc(CN2CCN(c3ccccc3)CC2)cc1=O)N1CCc2ccccc21,inactive
13,Cn1c(SCC(=O)NC2CCCCC2)nnc1-c1cc2ccccc2o1,inactive
14,O=C(/C=C/Sc1ncn[nH]1)c1ccc(Cl)cc1,2.59 µM (active)
15,Cc1nnc(SCC(=O)N2CCc3ccccc3C2)s1,inactive
16,CCOc1ccc(CCNC(=O)CN2C(=O)NC3(CCc4ccccc43)C2=O)cc1OCC (stereo unspecified),inactive
17,Cn1c(SCC(=O)C(C)(C)C)nnc1-c1ccccn1,inactive
18,CC1=C(c2ccc(C)cc2)S(=O)(=O)NC1=NCCCN1CCN(c2cc(C)ccc2C)CC1,3.66 µM (active)
19,Cc1ccc(/C=N\n2c(-c3ccccc3)n[nH]c2=S)s1,inactive
20,COc1ccc(C(=O)NC(C)Cn2nc(C)cc2C)cc1OC1CCN(C(C)=O)CC1 (stereo unspecified),inactive
21,COCCN1C2=C(COC(C)(C)C2)C(=S)NC1c1ccccc1 (stereo unspecified),inactive
22,CC(=O)C[C@H](O)CC(=O)[C@@H]1OC(=O)[C@@H](C)C/C=C\Cc2ccccc21,inactive
23,CCN(C(=O)CSc1nnc2ccccn12)C1CCS(=O)(=O)C1 (stereo unspecified),inactive
24,CCOC(=O)c1cccc(NS(=O)(=O)c2cn(C)c(C)n2)c1,inactive

row,SMILES,Potency
1,O=S(=O)(NCCc1ccncc1)c1ccccc1,inactive
2,Cc1cc(C)cc(NC(=O)N2CCC(NC(=O)c3ccc(F)cc3)CC2)c1,inactive
3,N#Cc1ccsc1NC(=O)CN1CCN(S(=O)(=O)c2cc(Cl)ccc2Cl)CC1,20.6 µM (active)
4,CCCc1nnc(NC(=O)c2cccs2)s1,inactive
5,Cc1nc2ccccc2c(C(=O)O)c1-c1ccccn1,inactive
6,CCOC(=O)c1c(C)nc2c(c1C)c(=O)oc1ccccc12,inactive
7,CC(C)Cn1c(N2CCN(C(=O)/C=C/c3ccccc3)CC2)nc2ccccc21,9.2 µM (active)
8,O=C(Nc1ccc(C(=O)O)cc1)/C(=C\c1ccccc1)NC(=O)c1ccc(Br)cc1,inactive
9,Cc1ccc(Cl)cc1NC(=O)COC(=O)C1CCCCC1,inactive
10,Cc1oc(-c2ccccc2Cl)[n+]([O-])c1C,23.1 µM (active)
11,COc1ccccc1-c1cc(C(F)(F)F)nc(S(=O)(=O)CCCC(=O)Nc2ccc(F)cc2F)n1,3.66 µM (active)
12,COc1cccc(Cn2c(=O)cnc3cncnc32)c1,0.731 µM (active)
13,Cc1ccc(S(=O)(=O)N2CCC3(CC2)OCCO3)c(C)c1,inactive
14,O=C(NC(=S)NC1CCS(=O)(=O)C1)c1cccc([N+](=O)[O-])c1 (stereo unspecified),inactive
15,Cc1ccc(S(=O)(=O)NCC(=O)N2CCN(c3ccccn3)CC2)cc1,inactive
16,CN(CCCNC(=O)CN1C(=O)CC(C)(C)S(=O)(=O)c2ccccc21)C1CCCCC1,inactive
17,CCOC(=O)N1CCC(NC(=O)CCc2ccccc2)CC1,inactive
18,CCCCc1ccc(NC(=O)NCc2cccnc2)cc1,inactive
19,Cc1cccc(N(C)C(=O)c2cc3c(=O)[nH]c4ccc(C)cc4c3s2)c1,5.17 µM (active)
20,CC(C)Cc1cc(C(=O)Nc2cc(Br)ccc2O)no1,14.6 µM (active)
21,COC(=O)c1ccc(-c2nc3cc(NC(C)=O)ccc3o2)cc1,inactive
22,CCN(CC)C(=O)CSc1nnc(-c2cccc(OC)c2)o1,inactive
23,O=C(/C=C/Nc1ccccc1)c1cnc(-c2ccccc2)s1,inactive
24,Cc1cc(NC(=O)COC(=O)/C=C/c2ccc(C)o2)no1,inactive

row,SMILES,Potency
1,Cc1ccc(N2CC(C(=O)Nc3ccc(N(C)C)cc3)CC2=O)cc1Cl (stereo unspecified),inactive
2,COc1cc(NC(=S)NCc2ccc(S(N)(=O)=O)cc2)cc(OC)c1,inactive
3,CCOc1ccc(NC(=O)CSc2nncn2C)cc1,inactive
4,O=S(=O)(NC1CC2CCC1C2)c1ccc(Cl)cc1 (stereo unspecified),inactive
5,COc1ccc(CN2CN(C3CCCC3)CSC2=S)cc1,4.61 µM (active)
6,Cc1cc(C)c(S(=O)(=O)c2ccccc2)c(OC(=O)c2c(F)cccc2Cl)n1,inactive
7,CN(C)C(=O)[C@@H]1C[C@@H](Sc2nc3ccccc3[nH]2)CN1Cc1ccc(Cl)cc1,inactive
8,COc1ccc(N2CCN(C(=O)c3ccc(N4CCCCS4(=O)=O)cc3)CC2)cc1,inactive
9,NS(=O)(=O)c1ccc(CNC(=O)c2ccc(Cl)cc2[N+](=O)[O-])cc1,inactive
10,COC(=O)[C@@]12C[C@@H](CC(=O)N3CCC(c4ccccc4)CC3)C(=O)N(Cc3ccccc3)C1=CCC(C)(C)C2,14.6 µM (active)
11,Cc1c(C=O)c2ccccn2c1C(=O)c1ccncc1,inactive
12,Cc1cc(-c2ccnc(-n3ncc(C(=O)NCCc4ccncc4)c3C)n2)c(C)s1,inactive
13,C/C(=N\NC(=O)C(N)=O)c1ccc2c(c1)OCCO2,inactive
14,CSc1ncccc1C(=O)N1CCCC(CCC(=O)NCc2ccccc2F)C1 (stereo unspecified),inactive
15,O=C(Nc1ccc(F)cc1)Nc1nnc([C@H]2C[C@H](O)[C@@H](CO)O2)s1,inactive
16,CCOC(=O)c1sc2nc(C)[nH]c(=O)c2c1C,inactive
17,CN1CCCN(C(=O)C2CCCCC2)CC1,inactive
18,CC1CCCC(C)N1C(=O)COC(=O)COc1ccccc1C#N (stereo unspecified),inactive
19,CC(C)=CCN1CCN(Cc2ccc(Oc3ncccn3)cc2)CC1CCO (stereo unspecified),inactive
20,CC(=O)c1sc(N2C(=O)c3oc4ccccc4c(=O)c3C2c2ccc(C)cc2)nc1C (stereo unspecified),inactive
21,Cc1ccc(F)c(NC(=O)CCOc2ccccc2C)c1,inactive
22,Cc1ccc(CN(C(=O)c2ccccc2[N+](=O)[O-])c2ccccn2)cc1,11.6 µM (active)
23,O=[N+]([O-])c1ccc(/C=C/c2ccc3cccnc3c2)cc1,10 µM (active)
